High-throughput results (PubChem BioAssay)
Rab9 promoter act: qHTS Assay for Rab9 Promoter Activators; Huh7 Rab9 promoter-luciferase reporter, luminescence, 24 h; Potency, µM (titrated, usually from 9.22 µM), actives largely listed as activators; 2.8% of 320,000 active; further: nearly all actives have a fitted effect of over 60% in size
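Stable Rab9-luc Huh7, 1500 cells/well, 2 h settle; cmpd in DMSO, 24 h, 37 °C/5% CO2; luciferase reagent 10 min RT; luminescence.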
NPC1 promoter act: qHTS Assay for NPC1 Promoter Activators | Potency, µM (top dose mostly 9.22 µM), usual class: activators | Huh7 NPC1 promoter luciferase reporter, 24 h | 2.4% of 320,000 active; further: nearly all actives have a fitted effect of over 60% in size
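Readout is luciferase luminescence, reflecting NPC1 promoter activation in stably transfected Huh7 cells after 24 h compound exposure at 37 °C in reduced-serum medium with 10% FBS.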
ELG1 genotox: qHTS screen for small molecules that induce genotoxicity in human embryonic kidney (HEK293T) cells expressing luciferase-tagged ELG1; HEK293T ELG1-luciferase reporter, luminescence, 16 h; Potency, µM (titrated, usually from 46 µM), actives largely listed as activators; 1.3% of 330,000 active; further: nearly all actives have a fitted effect of over 60% in size
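Genotoxicity was scored as increased ELG1-luciferase reporter signal, measured by ONE-Glo luminescence (30 min, room temperature). Compound or vehicle exposure of the HEK293T reporter cells lasted 16 hr at 37°C.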
FLuc counter: qHTS profiling assay for firefly luciferase inhibitor/activator using purifed enzyme and Km concentrations of substrates (counterscreen for miR-21 project). Luciferin 4-monooxygenase (Photinus pyralis), P08659. purified FLuc, Km substrates, luminescence inhibition. Potency, µM (series often up to 57.5 µM), actives largely listed as inhibitors. 6.9% of 360,000 active. AID 588342, 2011; further: nearly all actives have a fitted effect of over 55% in size
Target sequence (P08659 whole entry, looked up): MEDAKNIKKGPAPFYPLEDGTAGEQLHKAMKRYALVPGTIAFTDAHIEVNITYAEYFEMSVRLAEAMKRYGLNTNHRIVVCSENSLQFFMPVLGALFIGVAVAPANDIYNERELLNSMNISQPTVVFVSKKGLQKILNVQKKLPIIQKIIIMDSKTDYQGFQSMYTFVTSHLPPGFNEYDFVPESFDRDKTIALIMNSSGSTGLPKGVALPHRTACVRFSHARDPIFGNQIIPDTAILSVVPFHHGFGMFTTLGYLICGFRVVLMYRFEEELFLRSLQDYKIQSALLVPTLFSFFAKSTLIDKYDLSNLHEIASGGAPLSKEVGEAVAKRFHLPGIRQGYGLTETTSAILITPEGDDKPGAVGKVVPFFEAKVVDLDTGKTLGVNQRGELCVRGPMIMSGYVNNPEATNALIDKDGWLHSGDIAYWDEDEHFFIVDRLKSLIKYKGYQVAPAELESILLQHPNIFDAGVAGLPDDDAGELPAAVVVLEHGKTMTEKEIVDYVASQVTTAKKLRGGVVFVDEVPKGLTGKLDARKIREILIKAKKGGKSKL
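Purified P. pyralis luciferase (10nM final) with 10uM D-luciferin and 10uM ATP (Km levels) in 50mM Tris acetate pH 7.5, 10mM Mg acetate, 0.01% Tween-20, 0.05% BSA; qHTS 6-point titration, ~60 µM downward; luminescence read.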
SMN2 splice up: qHTS Assay for Enhancers of SMN2 Splice Variant Expression; HEK293 SMN2-luciferase splicing reporter, luminescence, 30-36 h; Potency, µM (top dose mostly 46.1 µM), usual class: activators; 2.8% of 210,000 active; further: nearly all actives have a fitted effect of over 55% in size
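HEK293 cells carry an SMN2 minigene-luciferase reporter in which exon 7 inclusion puts luciferase in frame. Cells were seeded at 2000 cells/well, attached for 10-12 hours, then exposed to compounds for 30-36 hours at 37C before ONE-Glo luminescence.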
Large screens that a line does not name were inactive. Hits are enriched below; roughly 7.4% of the tested compounds scored in any of these assays. The call rests on the fitted dose curve; in most records, active means well fitted curve in the direction sought with a large enough effect; inconclusive means small, poorly fitted or top-dose-only effect, or another doubt; inactive means no such curve, though single readings can be large; an effect the other way counts as inactive or inconclusive.

O=C(Nc1ccc(-c2nc3ccccc3[nH]2)cc1)c1ccccc1NS(=O)(=O)c1ccc(F)cc1	FLuc counter inconclusive
O=C(N/N=C/c1ccco1)c1ccncc1	none
CCOC(=O)Nc1ccc(C(=O)c2ccncc2)cc1	none (no result: SMN2 splice up)
COc1cc([N+](=O)[O-])ccc1NC(=S)N1CCOCC1	none (no result: SMN2 splice up)
N/C(=N\OC(=O)c1cccc(Br)c1)c1ccc(Br)cc1	FLuc counter inconclusive
Cc1ccc(-n2ncc3c(N4CCCCCC4)ncnc32)cc1C	FLuc counter 0.269µM (no result: Rab9 promoter act, NPC1 promoter act, ELG1 genotox, SMN2 splice up)
CCOC(=O)/C(=N\Nc1ncnc2ccccc12)c1ccc(C)cc1	Rab9 promoter act inconclusive, NPC1 promoter act inconclusive, ELG1 genotox inconclusive, FLuc counter 12µM (no result: SMN2 splice up)
Cc1cc(C)cc(OCC(=O)N(C)CC(=O)Nc2ccc(N3CCOCC3)cc2)c1	none (no result: SMN2 splice up)
Oc1cc2c(cc1O)[C@@H](c1ccccc1)CNCC2	FLuc counter 4.8µM
COc1ccc(CNC(=O)C2CCCN2S(=O)(=O)c2ccc(F)cc2)cc1 (configuration not stated)	none
COc1cc(/C=N/NC(=O)c2cc(-c3ccccc3)sc2N)cc(OC)c1OC	FLuc counter 4.8µM (no result: SMN2 splice up)
c1ccc(-c2nc(SCc3nc4ccccc4[nH]3)c3oc4ccccc4c3n2)cc1	none (no result: Rab9 promoter act, NPC1 promoter act, FLuc counter, SMN2 splice up)
CC(C)OC(=O)CC(=O)CSc1nc2c(cc1C#N)CCCC2	FLuc counter 13µM (no result: Rab9 promoter act, NPC1 promoter act, ELG1 genotox)
CCCc1nn2c(=O)cc(COC(=O)c3cccs3)nc2s1	FLuc counter 26.9µM (no result: Rab9 promoter act, NPC1 promoter act, ELG1 genotox, SMN2 splice up)
O=C(Nc1ccccc1C(=O)Nc1ccc(F)cc1)c1ccco1	FLuc counter inconclusive (no result: SMN2 splice up)
Oc1c(N=Nc2ccccn2)ccc2ccccc12	ELG1 genotox inconclusive, FLuc counter 1.3µM
O=C(Nc1nc(-c2ccccc2)ns1)c1ccc(Cl)cc1	none (no result: Rab9 promoter act, NPC1 promoter act, ELG1 genotox, SMN2 splice up)
O=C(COC(=O)/C=C/c1cccs1)Nc1cccc(S(=O)(=O)N2CCCC2)c1	FLuc counter inconclusive
Cc1noc(C)c1NC(=O)Nc1ccc2c(c1)CC(=O)N([C@@H](C)CO)C[C@@H](C)[C@@H](CN(C)C(=O)Nc1cccc3ccccc13)O2	none (no result: Rab9 promoter act, NPC1 promoter act, FLuc counter, SMN2 splice up)
O=C(CSc1ccccn1)Nc1ccc2c(c1)CCC2	Rab9 promoter act inconclusive, ELG1 genotox inconclusive, FLuc counter 12µM (no result: SMN2 splice up)
O=C1CC(Sc2nnc(-c3ccccc3O)o2)C(=O)N1c1ccccc1 (configuration not stated)	FLuc counter inconclusive
COc1ccc(C(=O)/C=C2/C(=O)Nc3ccccc32)cc1	ELG1 genotox inconclusive, FLuc counter 2.39µM (no result: SMN2 splice up)
O=C1/C(=C\c2ccc([N+](=O)[O-])cc2)CCc2ccccc21	ELG1 genotox 7.3µM, FLuc counter 0.095µM, SMN2 splice up inconclusive
CCOC(=O)C1CCN(C(=O)c2nn(-c3ccc(C)cc3)c(=O)c3c2c2ccccc2n3C)CC1	none (no result: Rab9 promoter act, NPC1 promoter act, ELG1 genotox)
Cc1cccc(NC(=O)NCCOCCn2c(=O)oc3ccccc32)c1C	none (no result: Rab9 promoter act, NPC1 promoter act, ELG1 genotox, SMN2 splice up)
CC(=O)N(C)c1ccc(NC(=O)Nc2ccc(C)cc2)cc1	Rab9 promoter act inconclusive, ELG1 genotox inconclusive, FLuc counter 24µM, SMN2 splice up inconclusive
O=C(CCCNC(=O)c1ccc(Cl)cc1)Nc1ccc(Br)cc1	none (no result: SMN2 splice up)
COc1ccc(Cn2c(=S)[nH]c3ccccc3c2=O)cc1	none (no result: SMN2 splice up)
Cc1c(C(=O)N2CCCC2)oc2c1-c1nn(CC(=O)NCc3ccccc3Br)cc1CC2	none (no result: Rab9 promoter act, NPC1 promoter act, ELG1 genotox, SMN2 splice up)
COC(=O)CCCc1nc2ccccc2s1	FLuc counter inconclusive
Cc1ccc(S(=O)(=O)N2CCCCC2)cc1NC(=O)C1CCC1	none (no result: SMN2 splice up)
Cc1ccc2nc(-c3ccc(SCC(=O)Nc4nc(C)cs4)nc3)[nH]c2c1	Rab9 promoter act 2.8µM, NPC1 promoter act 3.5µM, ELG1 genotox inconclusive, FLuc counter 0.54µM, SMN2 splice up 6.3µM
O=C(Nc1ccc(-c2csnn2)cc1)C(Cl)(Cl)Cl	none (no result: SMN2 splice up)
CC(NC(=O)CCNC(=O)c1ccco1)c1ccccc1 (configuration not stated)	none (no result: SMN2 splice up)
O=C(CSCC(=O)OCC(=O)c1ccc(Br)cc1)Nc1ccc(Br)cc1	FLuc counter 16.9µM
COc1ccc(C2NN=C(c3ccc(C)cc3)S2)cc1 (configuration not stated)	Rab9 promoter act 0.631µM, ELG1 genotox inconclusive, FLuc counter 1.2µM (no result: SMN2 splice up)
COc1ccccc1NC(=O)c1oc2ccccc2c1NC(=O)c1ccc(S(=O)(=O)N(C)C)cc1	none (no result: Rab9 promoter act, NPC1 promoter act, ELG1 genotox)
CS(=O)(=O)c1cnc2c(-c3ccsc3)cnn2c1N	Rab9 promoter act 2.82µM, NPC1 promoter act 2.82µM, ELG1 genotox 20.6µM, FLuc counter 10.7µM, SMN2 splice up 12.6µM
COc1ccc(Cn2c(=O)[nH]c3cc(C(=O)NC4CCCC4)ccc3c2=O)cc1	ELG1 genotox inconclusive
COc1ccccc1C(=O)OCc1ccc2sc(C)nc2c1	FLuc counter 17µM
O=C(NC(=S)Nc1ccc(N2CCCCC2)cc1)c1ccco1	Rab9 promoter act 1.1µM, NPC1 promoter act 1µM, ELG1 genotox inconclusive, FLuc counter 3.4µM (no result: SMN2 splice up)
O=C(CN1C(=O)NC2(CCCCCC2)C1=O)c1ccc2c(c1)OCCO2	Rab9 promoter act 2.82µM, NPC1 promoter act 2µM, ELG1 genotox 4.11µM, FLuc counter 9.53µM, SMN2 splice up 17.8µM
COc1cc([N+](=O)[O-])ccc1NC(=O)Nc1ccc2c(c1)OCCO2	Rab9 promoter act inconclusive, FLuc counter 6.75µM
CCOC(=O)c1csc(Nc2nc3ccc(F)cc3s2)n1	none
O=c1[nH]cccc1-c1nc2ccccc2[nH]1	NPC1 promoter act inconclusive, ELG1 genotox inconclusive, FLuc counter inconclusive (no result: SMN2 splice up)
O=C(Nc1cccc(Cl)c1)c1cc(-c2ccco2)on1	FLuc counter 2.7µM (no result: SMN2 splice up)
COc1ccc(C2(C(=O)c3ccccc3)C(=O)c3ccccc3C2=O)cc1	Rab9 promoter act inconclusive, NPC1 promoter act 2µM, ELG1 genotox inconclusive, FLuc counter 4.78µM (no result: SMN2 splice up)
Cc1cc(=O)[nH]c(S/C=C/c2ccccc2)n1	Rab9 promoter act inconclusive, NPC1 promoter act 3.5µM, ELG1 genotox 21µM, FLuc counter 5.4µM, SMN2 splice up 11µM
Cc1ccc(-c2cc(-c3ccccc3Cl)[nH]n2)c(O)c1	Rab9 promoter act inconclusive, NPC1 promoter act inconclusive, ELG1 genotox inconclusive, SMN2 splice up 12.6µM
O=C(Nc1ccccc1C(F)(F)F)N1CCC2(CC1)Oc1ccccc1C(=O)N2Cc1ccccc1F	none (no result: Rab9 promoter act, NPC1 promoter act, ELG1 genotox)
O=C(O)/C=C/C(=O)NNC(=O)c1cc(-c2ccccc2)n[nH]1	FLuc counter 10.7µM
COc1ccc(C2Nc3ccccc3C(=O)N2c2ccc(C)cc2)cc1Cn1nc(C)c([N+](=O)[O-])c1C (configuration not stated)	Rab9 promoter act inconclusive, NPC1 promoter act inconclusive, ELG1 genotox inconclusive (no result: SMN2 splice up)
